PubChem BioAssay AID1159580 (chemical genetic matrix, 2015)
Hit rate of the full screen: of about 5,500 compounds, about 2,000 (36%) were called active. Roughly 18% stayed inconclusive and do not appear here. No stated cut-off is given here; in the data, active means normalized growth mostly below about 0.91 (no sharp cut-off); inconclusive means no clear call, values can overlap the other calls; inactive means mostly above about 0.92. The list shows a part of the results.

Experiment: chemical genetic growth profiling, strain panel (AID 1159580);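 further: tested at 20 µM; growth read once vehicle control cultures reached saturation at 30 °C; 1 = growth at the plate median or of vehicle wells; lower values mean less growth of the strain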
Settings: S. cerevisiae deletion strains, growth OD

Measured: normalized growth

O=S(=O)(O)c1cc(N=C=S)ccc1/C=C/c1ccc(N=C=S)cc1S(=O)(=O)O
inactive: locus YAL021C, strain ccr4, active compounds read low 1.03 | locus YAL026C, strain drs2, active compounds read low 1.01 | locus YAL030W, strain snc1, active compounds read low 1.02 | locus YBL061C, strain skt5, active compounds read low 1.03 | locus YBR009C, strain hhf1, active compounds read low 1.05 | locus YBR023C, strain chs3, active compounds read low 1.02 | locus YBR171W, strain sec66, active compounds read low 1.04 | locus YBR231C, strain swc5, active compounds read low 1.03 | locus YBR279W, strain paf1, active compounds read low 1.01 | locus YCL011C, strain gbp2, active compounds read low 1.02 | locus YCL016C, strain dcc1, active compounds read low 1.03 | locus YCL061C, strain MRC1, active compounds read low 1.02 | locus YCL069W, strain vba3, active compounds read low 1.02 | locus YCR088W, strain abp1, active compounds read low 1.02 | locus YDL005C, strain med2, active compounds read low 1.03 | locus YDL040C, strain nat1, active compounds read low 1.02 | locus YDR001C, strain nth1, active compounds read low 1.02 | locus YDR069C, strain doa4, active compounds read low 1.05 | locus YDR137W, strain rgp1, active compounds read low 1.01 | locus YDR159W, strain sac3, active compounds read low 1.06 | locus YDR195W, strain ref2 1.03 | locus YDR297W, strain sur2, active compounds read low 1.03 | locus YDR334W, strain swr1, active compounds read low 1.02 | locus YDR335W, strain msn5, active compounds read low 1.03 | locus YDR392W, strain spt3, active compounds read low 0.919 | locus YEL003W, strain gim4, active compounds read low 1.02 | locus YEL037C, strain rad23, active compounds read low 1.02 | locus YEL061C, strain CIN8 (second series), active compounds read low 1.02 | locus YER015W, strain faa2, active compounds read low 1.03 | locus YER016W, strain bim1, active compounds read low 1.03 | locus YER111C, strain swi4, active compounds read low 1.03 | locus YER155C, strain BEM2 (second series), active compounds read low 1.04 | locus YFR010W, strain ubp6, active compounds read low 1.03 | locus YGL167C, strain pmr1, active compounds read low 1.03 | locus YGL173C, strain kem1, active compounds read low 1.04 | locus YGL227W, strain vid30, active compounds read low 1.03 | locus YGL240W, strain doc1, active compounds read low 1.03 | locus YGL253W, strain hxk2, active compounds read low 1.03 | locus YHR013C, strain ard1, active compounds read low 1.04 | locus YHR027C, strain rpn1, active compounds read low 1.02 | locus YHR030C, strain SLT2, active compounds read low 0.996 | locus YHR079C, strain IRE1, active compounds read low 1.04 | locus YHR142W, strain chs7, active compounds read low 1.04 | locus YJL092W, strain hpr5, active compounds read low 1.01 | locus YJL095W, strain BCK1 (second series), active compounds read low 1.02 | locus YJL095W, strain BCK1, active compounds read low 0.99 | locus YJL115W, strain asf1, active compounds read low 1.02 | locus YJL129C, strain trk1, active compounds read low 1.06 | locus YJL154C, strain vps35, active compounds read low 1.02 | locus YJL164C, strain tpk1, active compounds read low 0.994 | locus YJL166W, strain qcr8, active compounds read low 1.02 | locus YJL187C, strain SWE1, active compounds read low 1.02 | locus YJR066W, strain TOR1, active compounds read low 0.924 | locus YKL160W, strain elf1, active compounds read low 1.02 | locus YKR026C, strain gcn3, active compounds read low 1.02 | locus YKR091W, strain srl3, active compounds read low 1.03 | locus YLL001W, strain dnm1, active compounds read low 1.01 | locus YLL026W, active compounds read low 1.01 | locus YLL041C, strain sdh2, active compounds read low 1.02 | locus YLR027C, strain aat2, active compounds read low 1.02 | locus YLR113W, strain HOG1, active compounds read low 1.11 | locus YLR221C, strain rsa3, active compounds read low 1.02 | locus YLR258W, strain gsy2, active compounds read low 1.03 | locus YLR262C, strain YPT6 (second series), active compounds read low 1.04 | locus YLR320W, strain mms22, active compounds read low 1.05 | locus YLR342W, strain FKS1, active compounds read low 1.04 | locus YLR357W, strain rsc2, active compounds read low 0.993 | locus YLR370C, strain arc18, active compounds read low 1.03 | locus YLR384C, strain iki3, active compounds read low 1.03 | locus YML120C, strain ndi1, active compounds read low 1.01 | locus YMR058W, strain fet3, active compounds read low 1.01 | locus YMR125W, strain sto1, active compounds read low 1.03 | locus YMR129W, active compounds read low 1.02 | locus YMR205C, strain PFK2, active compounds read low 1.06 | locus YMR231W, strain pep5, active compounds read low 1.02 | locus YNL071W, strain lat1, active compounds read low 1.02 | locus YNL183C, strain NPR1, active compounds read low 0.961 | locus YNL209W, strain ssb2, active compounds read low 1.03 | locus YNL248C, strain rpa49, active compounds read low 1 | locus YNL322C, strain KRE1 (second series), active compounds read low 1.03 | locus YNR049C, strain mso1, active compounds read low 1.03 | locus YOR001W, strain rrp6, active compounds read low 0.999 | locus YOR070C, strain gyp1, active compounds read low 1.01 | locus YOR080W, strain dia2, active compounds read low 1.04 | locus YOR083W, strain WHI5, active compounds read low 1.01 | locus YOR106W, strain vam3, active compounds read low 1.04 | locus YOR231W, strain MKK1, active compounds read low 1.03 | locus YOR265W, strain rbl2, active compounds read low 1.02 | locus YOR270C, strain vph1, active compounds read low 1.04 | locus YOR290C, strain snf2, active compounds read low 0.954 | locus YPL051W, strain arl3, active compounds read low 0.994 | locus YPL078C, strain atp4, active compounds read low 1.02 | locus YPL106C, strain sse1, active compounds read low 1.05 | locus YPL240C, strain hsp82, active compounds read low 1.03 | locus YPL256C, strain CLN2, active compounds read low 1.11
